Assay results taken from PubChem BioAssay (EPA / NIEHS).
Several values for one entry are separate records, joined by “and”; a condition that tells them apart may be missing. Identical values can stand only once. Results filed as inconclusive are left out. Activity calls are given as the source filed them. The calls were made as follows, unless noted: active = hit-call score of the fitted dose curve at least 0.9, where 1 is the maximum; inconclusive = response in the unintended direction; inactive = score below 0.9.

Columns and labels:
[1] = read-out: Thyroid Hormone Responsive (THRSP), THRSP (gene 7069); test: LTEA_HepaRG_THRSP: Life Technologies and Expression Analysis (LTEA) Assay for Thyroid Hormone Responsive (THRSP) using HepaRG (AID 2283536; active = hit-call score of the fitted dose curve at least 0.9, where 1 is the maximum; inactive = score below 0.9); conditions: mRNA level, 48 h; actives raise or lower the signal
How it was run: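 mRNA induction or loss relative to 0.5% DMSO vehicle was fitted bidirectionally across an eight-point curve whose highest exposure was 100 uM. Human HepaRG liver cells received chemicals in duplicate over 48 h before RNA extraction.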

[2] = read-out: Cellular tumor antigen p53 (Homo sapiens) (UniProt P04637); test: LTEA_HepaRG_TP53: Life Technologies and Expression Analysis (LTEA) Assay for Tumor Protein P53 (TP53) using HepaRG (AID 2283537; active = hit-call score of the fitted dose curve at least 0.9, where 1 is the maximum; inactive = score below 0.9); conditions: mRNA level, 48 h; actives raise or lower the signal
How it was run: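 Differentiated HepaRG cells in serum-free induction medium exposed 48 h in duplicate to 8 half-log concentrations, top 100 uM, 0.5% DMSO. TP53 mRNA by TaqMan qRT-PCR (Fluidigm), normalized to ACTB, GAPDH, POLR2A; fitted bidirectionally versus DMSO.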

[3] = read-out: UDP glucuronosyltransferase (UGT1A1), UGT1A1 (gene 54658); test: LTEA_HepaRG_UGT1A1: Life Technologies and Expression Analysis (LTEA) Assay for UDP glucuronosyltransferase (UGT1A1) using HepaRG (AID 2283538; active = hit-call score of the fitted dose curve at least 0.9, where 1 is the maximum; inactive = score below 0.9); conditions: mRNA level, 48 h; actives raise or lower the signal
How it was run: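 HepaRG cells, 0.5% DMSO vehicle, 48 h exposure in serum-free induction medium to 8-point half-log series topping at 100 uM, in duplicate. UGT1A1 mRNA by Fluidigm qRT-PCR, normalized to ACTB/GAPDH/POLR2A; bidirectional fit versus DMSO.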

[4] = read-out: UDP glucuronosyltransferase (UGT1A6), UGT1A6 (gene 54578); test: LTEA_HepaRG_UGT1A6: Life Technologies and Expression Analysis (LTEA) Assay for UDP glucuronosyltransferase (UGT1A6) using HepaRG (AID 2283539; active = hit-call score of the fitted dose curve at least 0.9, where 1 is the maximum; inactive = score below 0.9); conditions: mRNA level, 48 h; actives raise or lower the signal
How it was run: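 Expression was quantified by TaqMan qRT-PCR on Fluidigm arrays with ACTB/GAPDH/POLR2A normalization and bidirectional fitting against 0.5% DMSO. HepaRG cells (~100,000/well) were treated in duplicate for 48 h at eight half-log concentrations up to 100 uM in serum-free induction medium.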

[5] = read-out: X-box binding protein 1 (XBP1), XBP1 (gene 7494); test: LTEA_HepaRG_XBP1: Life Technologies and Expression Analysis (LTEA) Assay for X-box binding protein 1 (XBP1) using HepaRG (AID 2283540; active = hit-call score of the fitted dose curve at least 0.9, where 1 is the maximum; inactive = score below 0.9); conditions: mRNA level, 48 h; actives raise or lower the signal
How it was run: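 XBP1 transcript by qRT-PCR (housekeeping-normalized: ACTB, GAPDH, POLR2A) after 48 h chemical treatment of HepaRG cells, 8-point half-log series topping at 100 uM, vehicle 0.5% DMSO. Gain and loss of signal fitted relative to DMSO.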

[6] = LTEA_HepaRG_LDH_cytotoxicity: Cytotoxicity Assessment in the Life Technologies and Expression Analysis (LTEA) Assay (AID 2283563);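 as to AC50: LDH activity released into spent culture medium as a marker of cell death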
How it was run: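 LDH release into culture medium read after 48 h chemical treatment of HepaRG cells. Duplicate wells, eight-point half-log series topping at 100 uM, 0.5% DMSO vehicle and baseline.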

[7] = TOX21_p53_BLA_p2_viability: Viability Assessment in the Tox21 HCT-116 p53 Agonism Beta-lactamase Assay, Phase 2 (AID 2283591);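 also: compound exposure lasted 16 h at 37 °C; actives lower the ATP signal meaning cytotoxicity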
How it was run: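 Cytotoxicity readout: CellTiter-Glo ATP luminescence, 30 min at room temperature, after the beta-lactamase read. Cells were HCT116 exposed 16 h at 37C to compounds pin-transferred at 217-fold dilution from DMSO stocks.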

[8] = biological target: Cellular tumor antigen p53 (Homo sapiens) (UniProt P04637); test: TOX21_p53_BLA_p3_ratio: Tox21 HCT-116 p53 Agonism Beta-lactamase Assay, Ratio, Phase 3 (AID 2283596)
Sequence of Cellular tumor antigen p53 (Homo sapiens) (P04637 whole entry, looked up): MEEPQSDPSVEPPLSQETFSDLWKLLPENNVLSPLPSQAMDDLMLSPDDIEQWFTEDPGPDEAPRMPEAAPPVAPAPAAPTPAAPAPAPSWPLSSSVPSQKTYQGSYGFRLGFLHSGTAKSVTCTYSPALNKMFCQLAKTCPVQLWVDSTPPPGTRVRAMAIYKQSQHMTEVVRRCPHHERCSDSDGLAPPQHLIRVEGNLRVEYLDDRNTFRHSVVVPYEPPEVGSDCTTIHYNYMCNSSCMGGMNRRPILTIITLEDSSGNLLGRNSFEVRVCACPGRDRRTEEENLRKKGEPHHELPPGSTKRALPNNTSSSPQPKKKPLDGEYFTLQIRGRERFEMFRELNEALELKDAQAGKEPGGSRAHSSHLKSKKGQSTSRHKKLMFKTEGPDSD
How it was run: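 HCT116 p53-bla cells (4000/well) given compound in DMSO (217-fold dilution) after 5 h, incubated 16 h at 37C. CCF4-AM substrate 2 h at room temperature; 460/530 nm emission ratio, gain fitted against DMSO.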

[9] = TOX21_p53_BLA_p4_viability: Viability Assessment in the Tox21 HCT-116 p53 Agonism Beta-lactamase Assay, Phase 4 (AID 2283597);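 also: hits lower the luminescence signal meaning cytotoxicity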
How it was run: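 Following a 16 h exposure at 37C, the treated HCT116 wells were first read for the FRET ratio. They were then lysed with CellTiter-Glo, and ATP luminescence was recorded after 30 min at room temperature.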

[10] = biological target: Cellular tumor antigen p53 (Homo sapiens) (UniProt P04637); test: TOX21_p53_BLA_p5_ratio: Tox21 HCT-116 p53 Agonism Beta-lactamase Assay, Ratio, Phase 5 (AID 2283599)
How it was run: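 Beta-lactamase reporter ratio (blue 460 nm over green 530 nm, 405 nm excitation) after 2 h CCF4-AM loading, in HCT-116 cells exposed 16 h at 37 C to compounds pinned at 217-fold dilution. Increases relative to DMSO baseline scored.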

[11] = biological target: Cellular tumor antigen p53 (Homo sapiens) (UniProt P04637); test: TOX21_p53_BLA_p4_ratio: Tox21 HCT-116 p53 Agonism Beta-lactamase Assay, Ratio, Phase 4 (AID 2283601)
How it was run: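 Signal is the blue/green (460nm/530nm) ratio of cleaved versus uncleaved CCF4-AM substrate, read after 2 h substrate loading. Cells were HCT116 carrying the p53-responsive beta-lactamase reporter, dosed 16 h at 37C, 5% CO2; CellTiter-Glo measured in parallel.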

[12] = Tanguay_ZF_120hpf_MORT_legacy: (Legacy) Oregon State University Tanguay Lab 120 Hour Post-fertilization zebrafish Assay for Mortality (AID 2283633)
How it was run: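 Static waterborne exposure from 6 to 120 hpf at 28C of single dechorionated wild-type (5D) embryos per well, 0.64% DMSO final. Death recorded present/absent by brightfield at 24 and 120 hpf.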

[13] = Tanguay_ZF_120hpf_YSE_legacy: (Legacy) Oregon State University Tanguay Lab 120 Hour Post-fertilization zebrafish Assay for Yolk Sac Edema (AID 2283634);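 as to AC50: actives raise the incidence of yolk sac edema above the DMSO baseline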
How it was run: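 Presence or absence of yolk sac edema was recorded at 120 hpf in surviving larvae. These were wild-type Tropical 5D embryos, chorion removed at 4 hpf, held in static exposure at 28C from 6 hpf with 0.64% DMSO vehicle.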

[14] = Tanguay_ZF_120hpf_AXIS_legacy: (Legacy) Oregon State University Tanguay Lab 120 Hour Post-fertilization zebrafish Assay for Body Axis Malformation (AID 2283635)
How it was run: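 Binary scoring of axis defects at 120 hpf under brightfield, fitted positive versus DMSO. Tropical 5D embryos, chorion removed by pronase at 4 hpf, were singly exposed in sealed, dark plates at 28C from 6 hpf; DMSO 0.64% final.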

[15] = Tanguay_ZF_120hpf_EYE_legacy: (Legacy) Oregon State University Tanguay Lab 120 Hour Post-fertilization zebrafish Assay for Eye Malformation (AID 2283636)
How it was run: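 Read-out is binary presence or absence of eye malformation, scored by brightfield microscopy at 120 hpf. Single larvae were exposed from 6 hpf in embryo medium containing 0.64% DMSO, with DMSO as baseline.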

[16] = Tanguay_ZF_120hpf_SNOU_legacy: (Legacy) Oregon State University Tanguay Lab 120 Hour Post-fertilization zebrafish Assay for Snout Malformation (AID 2283637)
How it was run: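 Snout malformation read as a yes/no call on brightfield images of 120 hpf larvae (Tropical 5D strain). Static exposure began at 6 hpf on dechorionated embryos in 0.64% DMSO, with gain of signal analysed versus DMSO controls.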

[17] = biological target: Cellular tumor antigen p53 (Homo sapiens) (UniProt P04637); test: TOX21_p53_BLA_p2_ratio: Tox21 HCT-116 p53 Agonism Beta-lactamase Assay, Ratio, Phase 2 (AID 2283592)
How it was run: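 Gain-of-signal p53 agonism was scored from the beta-lactamase FRET ratio (460/530 nm, 405 nm excitation) in HCT116 cells treated 16 h at 37C, 5% CO2, with DMSO serving as negative control and baseline.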

[18] = TOX21_p53_BLA_p3_viability: Viability Assessment in the Tox21 HCT-116 p53 Agonism Beta-lactamase Assay, Phase 3 (AID 2283593);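 also: cells exposed to compound for 16 h before reading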
How it was run: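 Cellular ATP was quantified by CellTiter-Glo luminescence, read after 30 min at room temperature. Beforehand, HCT116 cells (4000/well) received compound 5 h post-seeding, 217-fold diluted from DMSO, then incubated 16 h at 37C.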

[19] = TOX21_p53_BLA_p5_viability: Viability Assessment in the Tox21 HCT-116 p53 Agonism Beta-lactamase Assay, Phase 5 (AID 2283600)
How it was run: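 After the 460/530 nm beta-lactamase measurement, the wells received an ATP-detection luciferase reagent; signal was read 30 min later at RT. Compound treatment lasted 16 h on cells pre-incubated 5 h post-seeding.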

Measured: AC50

CCCCCOC(=O)c1ccccc1C(=O)OCCCCC
not listed: [17] | [18] | [19]
inactive: all other assays above

CCOc1cccc(C2(N3CCN(c4ccccc4)CC3)CCC(C)CC2)c1 (stereo not given)
active: [3] 43.5 µM
not listed: [7] | [9] | [10] | [11] | [17] | [18] | [19]
inactive: all other assays above

OCCOCCO
inactive: [1] | [3] | [4] | [5] | [6] | [12] | [13] | [14] | [15] | [16]

CCCCCCCCCCCCCN1CC(C)OC(C)C1 (stereo not given)
not listed: [7] | [9] | [10] | [18] | [19]
inactive: all other assays above

COC(=O)Nc1nc2ccccc2[nH]1
active: [3] 31.4 µM | [17] 10.1 µM and 7.91 µM | [8] 12.9 µM and 8.81 µM | [10] 15 µM and 15.4 µM | [11] 9.43 µM and 7.88 µM | [13] 47.5 µM | [15] 46.4 µM
not listed: [7] | [12] | [18] | [19]
inactive: all other assays above

O=[N+]([O-])C(Br)(CO)CO
inactive: [1] | [3] | [4] | [5] | [6] | [12] | [13] | [14] | [15] | [16]

Cc1ccc(N=C=O)cc1N=C=O
active: [1] 19.3 µM | [6] 33.1 µM
not listed: [7]
inactive: all other assays above

CC(C)COC(=O)c1ccccc1C(=O)OCC(C)C
active: [15] 30.5 µM | [16] 44.1 µM
inactive: [1] | [3] | [4] | [5] | [6] | [12] | [13] | [14]
